# Data reported in PubChem BioAssay AID1259245 (Vanderbilt High Throughput Screening Facility, 2017).
# Hit rate of the full screen: of about 40,000 compounds, about 1,400 (3.5%) were called active.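 The calls were made as follows: active = any of four per-well response measures lying three or more SD from its plate-wide compound average, in either direction; inactive = the rest, inconclusive results apart.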 For the sample, actives were picked, then their nearest neighbours and some compounds at random.
# Target: Voltage-dependent calcium channel gamma-2 subunit (Mus musculus) + Glutamate receptor 2 (Rattus norvegicus) (UniProt O88602+P19491)
# Test: modulators of GluA2-stargazin AMPA receptor complexes, primary screen, cell-based, membrane potential dye (AID 1259245)
# Settings: HEK293 GluA2+stargazin, membrane potential dye (FDSS), glutamate EC50, at 30 µM, hits were called plate by plate, in both directions; compound max-min signal: compound-alone response (agonism); glutamate slope, % of max: measured here: glutamate response slope, % max
# Chain of Voltage-dependent calcium channel gamma-2 subunit (Mus musculus) + Glutamate receptor 2 (Rattus norvegicus) (O88602 whole entry, looked up): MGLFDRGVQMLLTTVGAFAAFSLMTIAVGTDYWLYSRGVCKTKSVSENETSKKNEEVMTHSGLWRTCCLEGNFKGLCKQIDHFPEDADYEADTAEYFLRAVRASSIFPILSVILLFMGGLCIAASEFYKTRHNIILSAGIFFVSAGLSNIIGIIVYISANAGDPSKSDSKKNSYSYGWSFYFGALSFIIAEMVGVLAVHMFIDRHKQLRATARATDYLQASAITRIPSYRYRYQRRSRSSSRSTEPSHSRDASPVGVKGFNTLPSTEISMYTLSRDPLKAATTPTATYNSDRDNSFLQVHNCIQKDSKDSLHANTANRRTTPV
# Chain of Voltage-dependent calcium channel gamma-2 subunit (Mus musculus) + Glutamate receptor 2 (Rattus norvegicus) (P19491 whole entry, looked up): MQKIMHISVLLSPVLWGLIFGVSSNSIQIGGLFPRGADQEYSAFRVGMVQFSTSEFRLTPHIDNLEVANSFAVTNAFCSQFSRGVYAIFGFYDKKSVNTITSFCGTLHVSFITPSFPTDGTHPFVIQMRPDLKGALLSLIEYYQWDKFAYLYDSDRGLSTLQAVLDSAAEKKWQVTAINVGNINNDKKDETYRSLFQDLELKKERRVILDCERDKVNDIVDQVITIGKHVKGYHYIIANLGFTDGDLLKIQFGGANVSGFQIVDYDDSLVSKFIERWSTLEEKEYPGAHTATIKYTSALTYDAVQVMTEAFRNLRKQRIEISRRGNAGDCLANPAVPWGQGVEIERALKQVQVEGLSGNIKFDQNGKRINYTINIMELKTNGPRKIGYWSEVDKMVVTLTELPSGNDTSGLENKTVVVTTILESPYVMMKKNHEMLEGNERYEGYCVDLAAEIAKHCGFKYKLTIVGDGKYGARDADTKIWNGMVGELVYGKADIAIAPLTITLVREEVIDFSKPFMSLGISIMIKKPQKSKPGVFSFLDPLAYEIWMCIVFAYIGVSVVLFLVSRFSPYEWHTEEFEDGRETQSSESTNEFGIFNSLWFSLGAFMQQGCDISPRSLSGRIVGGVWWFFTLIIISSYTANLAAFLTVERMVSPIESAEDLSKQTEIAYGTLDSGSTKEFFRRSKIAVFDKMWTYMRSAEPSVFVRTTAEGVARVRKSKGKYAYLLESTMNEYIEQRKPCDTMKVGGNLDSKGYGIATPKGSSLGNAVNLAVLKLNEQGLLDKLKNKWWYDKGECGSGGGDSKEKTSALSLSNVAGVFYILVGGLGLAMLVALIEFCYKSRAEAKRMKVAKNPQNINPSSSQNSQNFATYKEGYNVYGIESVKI
Structure (SMILES),compound max-min signal,"glutamate response, % of max","glutamate slope, % of max"
COc1cccc(C(CNC(=O)c2ccc(OC(C)C)cc2)N2CCOCC2)c1 (centres undefined),0.0693,22.5% (inactive),42.1%
COc1ccccc1NC(=O)Cn1cc(-c2nnc(-c3ccco3)o2)c2ccccc21,0.137,42.8% (inactive),63.9%
CCCN(CCC)S(=O)(=O)c1cc([N+](=O)[O-])ccc1C,0.0514,71% (active),88.7%
COc1ccc(NC(=O)C(=O)NCC2CCN(C)CC2)c(OC)c1,0.0817,43.1% (inactive),70.1%
COc1ccc(OC)c2sc(N(Cc3ccccn3)C(=O)Cc3ccc(S(C)(=O)=O)cc3)nc12,0.0642,28.9% (inactive),45.5%
O=C(NC(=S)Nc1ccc(S(=O)(=O)N2CCOCC2)cc1)c1sc2ccccc2c1Cl,0.0349,29.8% (inactive),52.2%
CCNC(=O)CSc1nc(-c2ccccc2)c(NC(=O)CC2CCCC2)s1,0.0584,31.3% (inactive),44.8%
O=C(Nc1cc(-c2ccco2)nn1-c1nc(-c2ccccc2)cc(=O)[nH]1)c1ccco1,0.115,35.5% (inactive),53.1%
COc1cccc(NC(=O)c2ccc(=O)n(Cc3cccc(C(F)(F)F)c3)c2)c1,0.0915,23.5% (inactive),41.6%
CC1CC(=O)Nc2c1c(NC(=O)c1ccc3c(c1)OCO3)nn2C (centres undefined),0.11,23.6% (active),38.4%
CCCC(CCC)C(=O)N1CCN(c2ncnc3c2nnn3-c2ccc(OC)cc2)CC1,0.0796,50.3% (inactive),57.2%
CCOC(=O)N1CCN(/C=C2\Oc3c(ccc(O)c3C)C2=O)CC1,0.132,21.6% (inactive),32.3%
C=CCNC(=O)NC1CCCCC1N1C(=O)CSC1=O (centres undefined),0.12,10.5% (inactive),45.6%
COc1ccc(SCC(=O)Nc2sc3c(c2C(N)=O)CCN(C(C)=O)C3)cc1,0.106,34.1% (inactive),58.5%
CCOc1ccc(CC(=O)Nc2nn(C)c3c2C(C)CC(=O)N3)cc1 (centres undefined),0.129,42.6% (inactive),64.1%
COCCCNc1nc2c(c(=O)n(C)c(=O)n2C)n1CC(O)COc1ccc(C)c(C)c1 (centres undefined),0.0698,46.2% (inactive),75.7%
Cc1c(Cl)ccc2sc(N(Cc3ccccn3)C(=O)Cc3ccc(S(C)(=O)=O)cc3)nc12,0.0569,22.1% (inactive),54.5%
Cc1ccc(-n2ccnc2N2CCN(CC(=O)Nc3ccc4c(c3)OCO4)CC2)cc1,0.0402,18.2% (inactive),39.2%
COc1ccc(-n2nc3c(c2NC(=O)C(=O)NC2CCCC2)CS(=O)(=O)C3)cc1,0.0561,41.9% (inactive),51.3%

Structure (SMILES),compound max-min signal,"glutamate response, % of max","glutamate slope, % of max"
CCOc1ccc2c(=O)c(Oc3ccccc3Br)coc2c1,0.0905,40.8% (inactive),58.4%
CSc1cccc(NC(=O)Cn2c(=O)n(C3CC3)c(=O)c3nscc32)c1,0.107,26.5% (inactive),50.3%
COc1cc(Cl)ccc1C(=O)NC1(c2nc(-c3ccsc3)no2)CCCCC1,0.0754,37.6% (inactive),63.1%
COC(=O)c1ccc(NC(=O)CSc2ccc(NC(=O)c3ccco3)nn2)cc1,0.0425,23.1% (active),46.9%
COc1cccc(C(=O)Nc2nnc(-c3ccc(OC)c(OC)c3)o2)c1,0.128,35.2% (inactive),53.9%
CCc1ccccc1NC(=O)NCCOc1ccc2nnc(-c3cccc(F)c3)n2n1,0.131,41.1% (active),52.3%
COc1cn(CC(=O)Nc2ccc3c(c2)OCO3)c(CSc2nnnn2C)cc1=O,0.0535,23.6% (inactive),48.2%
Cn1c(=O)c2c(ncn2CCc2ccccc2)n(C)c1=O,0.12,41.9% (inactive),67.6%
CC(=O)c1ccc(C(=O)Nc2sc3c(c2-c2nc4ccccc4s2)CCN(C)C3)cc1,0.226,65.6% (active),85%
Cc1ccc(NC(=O)NCC(O)c2ccc(C(F)(F)F)cc2)cc1 (centres undefined),0.115,16.6% (inactive),47.8%
COC(=O)c1c(NC(=O)CC2NCCNC2=O)sc(C)c1C (centres undefined),0.0942,53% (active),55.8%
COc1ccc(N2C(=O)/C(=C/c3ccncc3)SC2=S)cc1,0.061,31.6% (inactive),49.4%
COc1ccc(NC(=O)C(=O)Nc2cc([N+](=O)[O-])ccc2C)cc1OC,0.325,62.6% (active),80.6%
Cc1ccc(S(=O)(=O)N2CCCCC2CCN)cc1 (centres undefined),0.0595,35.1% (inactive),57.7%
CC(C)NC(=O)Nc1ccc(CN2CCN(C)CC2)cc1,0.107,37% (inactive),57.1%
COc1ccc(NC(C)=O)cc1NC(=O)CCCn1nc(-c2ccccc2)ccc1=O,0.08,33.8% (inactive),52.7%
Cc1cc(S(=O)(=O)NCCn2nc(-c3ccc(F)cc3)ccc2=O)ccc1F,0.0676,28.5% (inactive),55.6%
COc1cc(OC)cc(C(=O)Nc2nnc(-c3cc(OC)c(OC)c(OC)c3)o2)c1,0.259,56.5% (active),83.8%
CN(C)C(CNC(=O)C(=O)Nc1ccc2c(c1)OCCO2)c1cccn1C (centres undefined),0.0533,30.5% (inactive),63.5%
